According to ChEMBL document CHEMBL3433997, “St. Jude Leishmania screening dataset” (2016):

What was measured:
Format in all cases: functional
[1] = target: Solute carrier family 2, facilitated glucose transporter member 1 (Homo sapiens) (UniProt P11166); assay: ST_JUDE_LEISH: Cytotoxicity at 2uM final concentration against transgenic Leishmania Mexicana promastigotes LmGLUT1 that are glucose transport deficient and complemented with the human glucose transporter GLUT1. Activity is measured by DNA content using SYBR green in vitro
Chain of Solute carrier family 2, facilitated glucose transporter member 1 (Homo sapiens) (P11166 whole entry): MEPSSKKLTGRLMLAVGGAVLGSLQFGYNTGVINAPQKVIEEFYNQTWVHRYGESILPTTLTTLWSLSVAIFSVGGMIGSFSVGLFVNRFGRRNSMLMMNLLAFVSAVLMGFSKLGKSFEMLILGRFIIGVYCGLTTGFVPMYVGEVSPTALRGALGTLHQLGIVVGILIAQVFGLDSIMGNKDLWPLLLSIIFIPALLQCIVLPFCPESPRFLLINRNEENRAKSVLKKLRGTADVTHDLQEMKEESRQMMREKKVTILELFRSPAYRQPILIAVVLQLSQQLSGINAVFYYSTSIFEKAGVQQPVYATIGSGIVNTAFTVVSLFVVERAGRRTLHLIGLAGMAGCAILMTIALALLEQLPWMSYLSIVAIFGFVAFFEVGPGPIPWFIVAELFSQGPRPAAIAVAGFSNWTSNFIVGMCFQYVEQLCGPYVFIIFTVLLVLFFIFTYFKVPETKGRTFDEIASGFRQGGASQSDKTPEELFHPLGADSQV

[2] = target: Hexose transporter 1 (Plasmodium falciparum) (UniProt O97467); assay: ST_JUDE_LEISH: Cytotoxicity at 2uM final concentration against transgenic Leishmania Mexicana promastigotes LmPfHT that are glucose transport deficient and complemented with the Plasmodium falciparum hexose transporter. Activity is measured by DNA content using SYBR green in vitro
[3] = target: Glucose transporter (Leishmania mexicana) (UniProt O61059); assay: ST_JUDE_LEISH: Cytotoxicity at 2uM final concentration against transgenic Leishmania Mexicana promastigotes LmGT2 that are glucose transport deficient and complemented with the L. Mexicana glucose transporter 2. Activity is measured by DNA content using SYBR green in vitro

CC(Cc1ccc(C(=O)OCCOC(=O)c2ccc(CC(C)NCC(O)c3cccc(C(F)(F)F)c3)cc2)cc1)NCC(O)c1cccc(C(F)(F)F)c1 (stereo not given) gave an inhibition [1] of 1.7%, an inhibition [2] of -0.31% and an inhibition [3] of 2.65%.
Work on CC(=O)Nc1ncc(C(=O)Nc2cccc(-c3ccc(-c4nc5cccc(C)c5[nH]4)cc3)c2)s1 yielded an inhibition [1] of 0.14%, an inhibition [2] of 0.54% and an inhibition [3] of 0.54%.
In the case of CCCN1CCN(c2cc(NCC)c3c4c(onc24)-c2ccccc2C3=O)CC1, the inhibition [1] was 7.98%, the inhibition [2] was 8.22% and the inhibition [3] was 6.9%.
Work on O=c1cc(NCCCNCc2cn(S(=O)(=O)c3ccccc3)c3ccccc23)[nH]c2ccccc12 yielded an inhibition [1] of -0.4%, an inhibition [2] of -0.55% and an inhibition [3] of -0.88%.
CC(C)CC(=O)N1CCNC[C@@H]1C(=O)NC1CC1 was tested, and the inhibition [1] was 1.66%, the inhibition [2] was 1.41% and the inhibition [3] was -0.37%.
Compound Cc1ccc2[nH]c(-c3cc(-c4cccc(CCN5CCOCC5)c4)cnc3N)nc2c1 has an inhibition [1] of 4.66%, an inhibition [2] of 5.93% and an inhibition [3] of 1.19%.
CCN(CCCN1CCCCC1)c1cc(C)nc(Nc2cc(C)ccc2C)n1 showed an inhibition [1] of -1.92%, an inhibition [2] of 0.68% and an inhibition [3] of -0.58%.
Compound OC(c1cc(C(F)(F)F)nc2c(F)cccc12)C1CCCCN1 (stereo not given) has an inhibition [1] of 0.27%, an inhibition [2] of 1.52% and an inhibition [3] of 1.48%.
In the case of O=C(Nc1ccc2[nH]c(-c3ccc4nc(NC(=O)C5CCCCC5)sc4c3)nc2c1)C1CCCCC1, the inhibition [1] was 0.5%, the inhibition [2] was -0.34% and the inhibition [3] was -1.71%.
With NC(=O)c1cnc2ccc(-c3cncs3)cc2c1Nc1ccc(F)c(Cl)c1 the inhibition [1] was 1.94%, the inhibition [2] was 2.75% and the inhibition [3] was 1.95%.
COc1cccc(CN2Cc3ccccc3OC3(CCN(Cc4c[nH]c5cnccc45)CC3)C2)c1 was tested, and the inhibition [1] was -0.87%, the inhibition [2] was -0.52% and the inhibition [3] was 0.59%.
Compound CC(C)Oc1ccccc1-c1csc(C(=O)NCC2CCN(Cc3ccc(C(C)(C)C)cc3)C2)c1 (stereo not given) has an inhibition [1] of 0.7%, an inhibition [2] of 1.62% and an inhibition [3] of -2.96%.
CCCCOc1cc2c(cc1OCC)C(C=Cc1ccc(Cl)cc1Cl)=NCC2 showed an inhibition [1] of 15.5%, an inhibition [2] of 27.9% and an inhibition [3] of 10.2%.
For Cc1cc(-c2cnc(N)c(-c3ccc(N4CCN(C)CC4)cc3)c2)cc(C)c1O, the inhibition [1] was 3.43%, the inhibition [2] was 0.67% and the inhibition [3] was 2.45%.
Work on COc1ccccc1NC(=O)Nc1ccc(-c2ccc(-c3nc4cccc(C)c4[nH]3)s2)cc1 yielded an inhibition [1] of 3.53%, an inhibition [2] of 1.17% and an inhibition [3] of 1.64%.
Cn1nccc1C(=O)NCCNCc1ccc(-c2ccc(-c3nc4ccccc4[nH]3)s2)cc1 gave an inhibition [1] of 4.38%, an inhibition [2] of 3.81% and an inhibition [3] of 0.63%.
CCOC(=O)CNCC(=O)c1ccc(OCc2ccccc2)cc1 showed an inhibition [1] of 1.94%, an inhibition [2] of 0.64% and an inhibition [3] of 2.44%.
For COc1ccc(-c2ccc(NC(=O)c3ccc(Cl)cc3)cc2)cc1CN1CCNCC1, the inhibition [1] was 1.97%, the inhibition [2] was 2.41% and the inhibition [3] was 2%.
Work on Fc1cc(Cl)ccc1Nc1ccnc2cc(-c3ccc(CN4CCSCC4)o3)ccc12 yielded an inhibition [1] of 1.72%, an inhibition [2] of 3.56% and an inhibition [3] of 8.14%.
Compound COc1ccc(-c2ccc(NC(=O)c3ccccc3)cc2)cc1CN1CCCN(C)CC1 has an inhibition [1] of 1.09%, an inhibition [2] of -0.14% and an inhibition [3] of -1.41%.
Compound COc1cc2nc(N3CCC(CNC(=O)c4ccc(-c5ccc(C(=O)N(C)C)cc5C)cc4)CC3)nc(N3CCN(C)CC3)c2cc1OC has an inhibition [1] of -0.31%, an inhibition [2] of 0.88% and an inhibition [3] of 1.23%.
In the case of O=C(N[C@@H](Cc1ccccc1)C(=O)NC1CCCCC1)c1ccc(O)c(-c2cccc(C(F)(F)F)c2)c1, the inhibition [1] was 3.98%, the inhibition [2] was 5.95% and the inhibition [3] was 5.39%.
With COc1ccc(C(C(=O)NC2CCN(C[C@H](O)c3ccnc4ccc(OC)cc34)CC2)N2CCN(c3ccc(F)cc3)CC2)cc1 (stereo not given in full) the inhibition [1] was 1.52%, the inhibition [2] was 1.23% and the inhibition [3] was 1.93%.
COc1cc2[nH]c(-c3ccc(O)cc3)c(C)c(=O)c2c(OC)c1OC gave an inhibition [1] of 2.67%, an inhibition [2] of 0.09% and an inhibition [3] of -2.9%.
CNC(=O)c1cnc(Nc2ccc3[nH]c(=O)[nH]c3c2)nc1Nc1cccc(OC(C)C)c1 showed an inhibition [1] of -0.17%, an inhibition [2] of -0.76% and an inhibition [3] of -0.26%.
Work on Cc1cc(Nc2cccc(C(F)(F)F)c2)nc(Nc2cccc(C(F)(F)F)c2)n1 yielded an inhibition [1] of 4.73%, an inhibition [2] of 4.81% and an inhibition [3] of -0.49%.
COc1cccc(CCc2c(CCNCCCCCCNCCc3ccccc3)ccc(OC)c2OC)c1 gave an inhibition [1] of 93%, an inhibition [2] of 102% and an inhibition [3] of 106%.
With CCC[C@@H]([C@@H](CC1CCCCC1)C(=O)N[C@H](C(=O)Nc1nccs1)C(C)(C)SCCNC(=O)OCC)N(O)C=O the inhibition [1] was 3.35%, the inhibition [2] was 4.46% and the inhibition [3] was 4.28%.
Work on Cc1cccc2nc(-c3cccc(-c4cccc(NC(=O)NCc5cccc(F)c5)c4)c3)[nH]c12 yielded an inhibition [1] of 4.66%, an inhibition [2] of 6.34% and an inhibition [3] of 5.41%.
Compound COc1ccc2nccc([C@@H](O)CN3CCC(NCc4ccc5c(n4)NC(=O)CS5)C(F)C3)c2c1 (stereo not given in full) has an inhibition [1] of 2.08%, an inhibition [2] of 1.5% and an inhibition [3] of 1.99%.
CCN1C(=O)C(CC(=O)Nc2cccc(Cl)c2)N(Cc2ccc(OC)c(OC)c2)C1=S (stereo not given) gave an inhibition [1] of 0.59%, an inhibition [2] of 4.35% and an inhibition [3] of 0.57%.
Cc1ccc(NC(=O)c2cccc(C#N)c2)cc1-c1ccc(C(=O)Nc2ccncc2)cc1 showed an inhibition [1] of 7.71%, an inhibition [2] of 9.75% and an inhibition [3] of 4.44%.
CN1CCN(CCCN(Cc2cccc(-c3ccc(CNCCc4ccccc4)cc3)c2)C(=O)Nc2ccccc2)CC1 gave an inhibition [1] of 2.48%, an inhibition [2] of 7.14% and an inhibition [3] of 1.35%.
CC(C)(C)OC(=O)NCc1ccc(Nc2nnc(-c3cccc(OCC(=O)NCc4cc(C(F)(F)F)cc(C(F)(F)F)c4)c3)o2)cc1 was tested, and the inhibition [1] was 0.8%, the inhibition [2] was 1.63% and the inhibition [3] was 1.12%.
CCCCCN1CCCN(Cc2cccc(NC(=O)c3ccc4ccccc4c3)c2)CC1 was tested, and the inhibition [1] was 4.56%, the inhibition [2] was 4.49% and the inhibition [3] was 4.95%.
